# Source: PubChem BioAssay (National Center for Advancing Translational Sciences (NCATS))
# Rows were chosen to be rich in hits. Some 12% of all compounds tested hit in one or more screens of this group.
# SARS PLpro yeast: qHTS of Yeast-based Assay for SARS-CoV PLP; S. cerevisiae expressing SARS-CoV PLpro, growth rescue; Potency, µM (series often up to 32.9 µM), inactives show top-dose activity, positive = growth rescue, hits mostly activators; hit rate 0.19% among 330,000; AID 485353, 2010; note: potency is the fitted concentration of half-maximal effect; 0% is about no effect; nearly all actives have a fitted effect of over 55% in size
# NS1 inh: qHTS Assay for Inhibitors of Influenza NS1 Protein Function | hit rate 0.4% among 270,000 | AID 2326, 2010 | Potency, µM (top dose mostly 46.1 µM), without a hit: at the top dose activity, positive = more growth; note: potency is the fitted concentration of half-maximal effect; actives are rising curves; nearly all actives have a fitted effect of over 50% in size
#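 Read-out: OD600 growth recovery of NS1-expressing budding yeast. Cells grown overnight at 30C in -URA glucose medium, washed, resuspended and diluted 1:100 in 2% galactose assay medium, pH 6.0. Same strain lacking NS1 served as positive control.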
# CHX counter: Cycloheximide Counterscreen for Small Molecule Inhibitors of Shiga Toxin | AID 2314, 2010 | cell reporter, cycloheximide protein synthesis inhibition counterscreen | max response, % | hit rate 12% among 300,000; in the data active = max response mostly above about 13%, no sharp cut-off; inactive = mostly below about 14%; note: read at 38.3 µM for the half of the compounds with a filed dose; 0% is about no effect
# Shiga inhibitor: A qHTS for Small Molecule Inhibitors of Shiga Toxin. Vero cells, Shiga toxin protein synthesis inhibition reporter. inhibition, % at 38.7 µM. hit rate 9.2% among 290,000. AID 2315, 2010; in the data active = inhibition mostly above about 28%, no sharp cut-off; inactive = mostly below about 43%; note: 0% is about no effect
# Numbers without * were called inactive; i = inactive; ? = inconclusive; / = no result shown; [ ] = remark or other dose. Unless noted, calls come from the whole dose curve.
SMILES,SARS PLpro yeast,NS1 inh,CHX counter,Shiga inhibitor
FC(F)(F)c1ccc(NC2=NCCCS2)cc1,-4%,-3%,30*,43*
COc1ccc(NC(=O)CCOc2ccccc2)c(OC)c1,3%,-12%,20*,32
COc1ccccc1C(=O)C1CCCN(C(=O)CN2CCCCC2=O)C1 (stereo not drawn),0%,0%,19*,29
O=C(CSc1nc(-c2ccccc2)c(-c2ccccc2)[nH]1)Nc1ccc2c(c1)OCO2,2%,16%,15*,24
CC(=O)N/N=C(\C)CCc1ccccc1,2%,/,-1,10
CCCCCN=C(C)c1c(O)c2ccccc2oc1=O,-9%,-159%,42*,65*
Fc1ccc(NC(=S)NNc2ncc(C(F)(F)F)cc2Cl)c(F)c1,-3%,-53%,21,48*
COc1cc(/C=C/c2ccc3cccc(OC)c3n2)c(O)c([N+](=O)[O-])c1,-1%,/,1,18
O=C1CC(C(=O)Nc2nccs2)C(c2ccccc2)O1 (stereo not drawn),5%,14%,-1,-12
Cc1cc2c(c(=O)o1)C1O[C@](c3ccsc3)(Cc3cc(C#N)ccc31)O2,-4%[6.58 µM],?,-4,i
CC1CCCN(S(=O)(=O)c2ccc3[nH]c4c(c3c2)CCCC4)C1 (stereo not drawn),-7%,-53%,9,2
COc1ccccc1N1CCN(/N=C/c2cccc(OC)c2OC)CC1,0%,/,15*,61*
COc1ccc(NC(=O)CSc2nc3c(oc4ccccc43)c(=O)n2Cc2ccco2)cc1Cl,/,/,16,35
COc1cc(C(=O)Nc2ccc(N(C)C)cc2)c([N+](=O)[O-])cc1OC,1%,8%,41*,107*
Cc1ccc2nc(-c3ccccc3N)[nH]c2c1,-5%,-10%,41*,70
O=C(/C=C/c1cccs1)NC(=S)Nc1ccccc1,0%,-2%,32*,123*
O=C(Nc1ccc(Oc2cccc(C(F)(F)F)c2)nc1)c1cccs1,-4%,-10%,4,7
CCOC(=O)C1CCN(C(=O)COC(=O)c2nn(C)c(=O)c3ccccc23)CC1,-4%,/,/,/
O=C(Nc1ncc(Cl)cc1Cl)c1c(F)cccc1Cl,2%,/,21,66*
CC(NC(=O)c1ccccc1)C(=O)NNC(=O)c1ccccc1Cl (stereo not drawn),1%,/,/,/
CC(=O)c1ccc(OCc2cc(C(=O)N(C)Cc3cc(C)no3)no2)cc1,?,-10%,33*,39*
Cc1cc(-c2csc(NC(=O)c3ccc(=O)[nH]c3)n2)c(C)n1Cc1ccccc1,-2%,/,3,-11
CC(OC(=O)c1ccc(S(=O)(=O)NCc2ccco2)cc1)C(=O)Nc1ccc(Cl)cn1 (stereo not drawn),9%,3%,38*,68*
O=C(NC(=S)Nc1ccc(Cc2ccncc2)cc1)c1ccccc1F,0%,-7%,24*,41
O=C1CCC(C(=O)Nc2ccccc2N2CCOCC2)=NN1,-1%,-5%,1,10
SMILES,SARS PLpro yeast,NS1 inh,CHX counter,Shiga inhibitor
Cc1sc2nc(C(C)C)nc(SCC(=O)N3CCOCC3)c2c1C,-9%,-25%,-4,16
COC(=O)c1ccc(COC(=O)c2ccccn2)cc1,-7%,-6%,38*,86*
NC(N)=NC(N)=Nc1ccc(S(N)(=O)=O)cc1,/,-3%,/,/
Cc1ccccc1NC(=O)/C(C#N)=C\c1cn(CC(=O)O)c2ccccc12,0%,5%,8,-16
COc1cc(C(=O)N2CCCCCCC2)ccc1OC1CCN(C(C)=O)CC1,0%,8%,30*,43*
CC1=Nc2ccccc2N=C(NC(=O)c2ccccc2)C1c1ccc(Cl)cc1 (stereo not drawn),-2%,3%,0,-4
CCS(=O)(=O)N1CCC(C(=O)O)CC1,-6%,/,7,-7
Cc1ccc(Nc2nc(C3CC3)cs2)cc1,-8%,-39%,33*,52*
O=C(Cn1c(=O)oc2ccccc21)c1ccccc1,-2%,3%,-2,17
O=C(CN1CCCCC1)Nc1nnc(-c2ccc([N+](=O)[O-])cc2)s1,-24%,-3%,21*,56
Cc1ccc(C2=CSC3=NNC4(CCCCC4)NN23)cc1,-1%,/,53*,88*
Cc1csc(N/N=C/c2ccc([N+](=O)[O-])cc2)n1,-3%,-12%,32*,67*
COc1cc2c(cc1NC(=O)C(C)Sc1ccc(NC(C)=O)cc1)oc1ccccc12 (stereo not drawn),-5%,18%,21*,12
